The values that follow come from PubChem BioAssay.

The structures appear in SMILES notation.

In assay [1] the target is Tumor necrosis factor receptor superfamily member 10B (Homo sapiens) (UniProt O14763). Put plainly: viability loss of caspase-8 NB7 cells with TRAIL – with/without TRAIL, luminescence panel, confirmation (AID 651596). As to conditions: NB7 neuroblastoma + caspase-8, TRAIL sensitization, NB7 Caspase-8, with TRAIL, mean of runs, at 10 µM, stronger effect = higher value.
Test in assay [2]: as above
As to conditions: NB7 neuroblastoma + caspase-8, without TRAIL, NB7 Caspase-8, without TRAIL, mean of runs, at 10 µM.

Tumor necrosis factor receptor superfamily member 10B (Homo sapiens), sequence (O14763 whole entry, looked up): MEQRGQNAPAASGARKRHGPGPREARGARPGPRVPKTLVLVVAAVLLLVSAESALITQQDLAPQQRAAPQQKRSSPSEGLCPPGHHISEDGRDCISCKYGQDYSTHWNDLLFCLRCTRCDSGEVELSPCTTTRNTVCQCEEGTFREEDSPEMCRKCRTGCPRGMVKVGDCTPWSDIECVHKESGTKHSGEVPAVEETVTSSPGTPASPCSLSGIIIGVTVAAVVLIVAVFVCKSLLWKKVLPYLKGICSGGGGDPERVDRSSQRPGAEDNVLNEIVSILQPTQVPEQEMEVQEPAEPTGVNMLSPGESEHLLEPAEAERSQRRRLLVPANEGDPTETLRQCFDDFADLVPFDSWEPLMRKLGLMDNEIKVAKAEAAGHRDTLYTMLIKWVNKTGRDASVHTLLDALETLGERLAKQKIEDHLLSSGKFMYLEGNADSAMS

Consider `C#Cc1ccc(NC(=O)C2(C)CCN2C(=O)CC(c2ccccc2)c2ccccc2)cc1` (centres undefined), for which the activity was 94.4% in assay [1] and 89% in assay [2].
For `Cc1cc(C(=O)CSc2nnc(N)s2)c(C)n1Cc1cccs1`, in that order: 72.5% and 77.5%.
For `Cc1cc(NC(=O)c2cc3n(n2)C(C(F)(F)F)CC(c2ccco2)N3)no1` (centres undefined), in that order: -11.1% and -14.8%.
In the same order, the values of `O=C(/C=C/c1ccco1)Nc1ccc2c(c1)OCCO2` are 71.8% and 65.1%.
`C=CCc1ccccc1OCC(=O)N/N=C/c1ccc(OC(C)=O)cc1OC(C)=O`: the activity in assay [1] was -0.55%; in assay [2] it was 27.2%.
For `CCn1c(=O)c([N+](=O)[O-])c(Cl)c2ccccc21`, in that order: 83.6% and 70.1%.
For `Cc1ccc2nc(-c3ccccc3)nn2c1`, in that order: 83.9% and 80.3%.
For `Cc1cc(C(=O)COC(=O)c2cccnc2Cl)c(C)n1C`, in that order: 62.8% and 40.4%.
On to `O=C(N/N=C/c1cccc([N+](=O)[O-])c1)c1ccc2c(c1)OCCO2`, for which the activity in assay [1] was found to be 73.3%; in assay [2], 61.3%.
For `CCCCCCCCCCCCCCCC[N+](C)(C)Cc1ccc(F)cc1`, in that order: 80.7% and 74.2%.
In the same order, the values of `O=C(/C=C/Nc1ccccc1C(F)(F)F)c1ccco1` are 97.2% and 99.3%.
In the same order, the values of `CN(C(=O)c1ccc(NC(=O)Cc2cccc(NC(=O)C3CCCN(S(=O)(=O)c4cccc([N+](=O)[O-])c4)C3)c2)cc1)C1CC1` (centres undefined) are 56.3% and 36.1%.
`O=C(OCn1ncc(Cl)c(Cl)c1=O)c1cccc(C(F)(F)F)c1`: the activity in assay [1] came out at 99.2%; in assay [2], 99.3%.
As to `Cc1ccc2cc(NC(=O)c3ccccc3)ccc2n1`, the activity was found to be 55% in assay [1] and 43.6% in assay [2].
For `CCOc1ccc(C(=O)Nc2ccc3[nH]ncc3c2)cc1`, in that order: 82.6% and 82.7%.
For `O=C(NC(=S)Nc1ccc(Cl)cn1)c1cccs1`, the activity in assay [1] is 79.4%; in assay [2], 76.3%.
In the same order, the values of `O=C(CCl)Nc1c(C(=O)Nc2ccc3c(c2)OCCO3)oc2ccccc12` are 93.3% and 90.3%.
`CCCCCCCN(C(=O)CCl)c1ccccc1C`: the activity stood at 99.6% in assay [1] and 98.1% in assay [2].
For `Cc1cc(C)c2c(c1)/C(=C/C(=O)c1ccc(Br)s1)C(=O)N2`, in that order: 91.8% and 98%.
For `Cc1ccccc1-c1nc2sc3c(c2c(=O)n1N)CCCC3`, in that order: 44% and 46%.
Consider `CN1CCc2c(sc(NC(=O)c3ccc([N+](=O)[O-])o3)c2C(N)=O)C1`, for which the activity in assay [1] came out at 9.5%; in assay [2] it was 95.3%.
Regarding `CSc1ccc(NC(=O)Nc2cc(C)ccn2)cc1`, the activity in assay [1] turned out to be 52.8%; in assay [2] it was 35.7%.
For `CCC(C)c1ccc(-c2cc(C(=O)OCC(=O)Nc3cc(C)on3)c3ccccc3n2)cc1` (centres undefined), in that order: 85.1% and 85.7%.
For `CCCOc1ccc(-c2cn3ccccc3n2)cc1`, in that order: 92.7% and 91.2%.
As for `COc1ccc(-c2cc3cccc(OC)c3oc2=O)cc1`, the activity in assay [1] was determined as 81.8%; in assay [2] it was 80.2%.
For `CCCC(=O)Nc1ccc(-c2csc(N/N=C\c3ccncc3)n2)cc1`, in that order: 61.5% and 65.6%.
For `O=C(Nc1nc2ccccc2[nH]1)c1ccc(F)cc1`, in that order: 90.8% and 91%.
For `Cc1ccc(C(=O)OCn2ncc(Cl)c(Cl)c2=O)cc1`, in that order: 100% and 100%.
Take `Cc1ccc(/C=N/Nc2nnc(Cl)c3ccccc23)cc1`: the values for the activity in assay [1] and in assay [2] were 82.6% and 73.8%, respectively.
In the same order, the values of `COc1ccc2c(c1OC)C(=O)OC2Nc1nc(-c2ccc(-c3ccccc3)cc2)cs1` (centres undefined) are 47.4% and 49.4%.
For `NC(=S)NN=C1c2cc(OCCN3CCOCC3)ccc2-c2ccc(OCCN3CCOCC3)cc21`, in that order: 99% and 99.5%.
In the same order, the values of `CCCCN(C)C(=O)c1cc2cc3ccc(OC)cc3nc2s1` are 69.9% and 70.3%.
Regarding `O=C(NCc1cccnc1)/C(=C\c1ccc(-c2ccc(Cl)c(Cl)c2)o1)S(=O)(=O)c1ccccc1`, the activity in assay [1] is 98.1%; in assay [2] it was 99.2%.
In the same order, the values of `Cn1c(=O)n(CCc2ccccc2)c(=O)c2c1nc1n2CCCN1CCc1ccccc1` are 21.1% and 24.9%.
For `C/C(=N\NC(=O)c1ccncc1)c1cccc(NC(=O)c2ccc(C(C)(C)C)cc2)c1`, the activity was found to be 85.5% in assay [1] and 81.6% in assay [2].
In the same order, the values of `CN(C)CCCNC(=O)C[C@H]1C[C@H](C(=O)N2CCCCC2)[C@@]2(CCc3ccccc3)c3[nH]c4ccc(Cl)cc4c3CCN2C1=O` are 35.8% and 82.6%.
For `CC(C)(C)c1ccc(-c2nc3cc(N)ccc3o2)cc1`, in that order: 81.9% and 80.5%.
In the same order, the values of `CCn1nnc(NC(=O)c2ccc(C(C)(C)C)cc2)n1` are 69.1% and 75.2%.
As for `C=CCn1c(C)cc(C(=O)CN2C(=O)c3ccccc3C2=O)c1C`, the activity in assay [1] turned out to be 60.2%; in assay [2], 57.3%.
`CCOC(=O)c1c(NC(=O)COc2ccccc2OCC)sc2c1CC(C)(C)NC2(C)C`: the activity in assay [1] is 95.8%; in assay [2], 99.3%.
For the compound `CCC(=O)Nc1cc2nn(-c3ccccc3)nc2cc1Cl`, the activity turned out to be 67.5% in assay [1] and 65.9% in assay [2].
For `O=C(CSc1nnc(NC(=O)c2ccccc2)s1)NCC1CCCO1` (centres undefined), in that order: 60.9% and 63.2%.
In the same order, the values of `O=C1Nc2cc(C(=O)NCCN3CCCCCC3)ccc2S/C1=C/c1ccccc1F` are 82.5% and 96%.
For `Cc1cccnc1NC(=O)c1sc2ccccc2c1Cl`, in that order: 33.3% and 23.5%.
`O=c1c2sc(-c3ccccc3)cc2nc2n1CCC2`: the activity in assay [1] stood at 46.9%; in assay [2] it was 50%.
In the same order, the values of `O=C(Nc1ccc2c(c1)CCC2)c1ccc(F)cc1` are 49.5% and 44.1%.
In the case of `COC(=O)c1sc(NC(=S)NC(=O)c2cccc(C)c2)nc1C`, the activity is 46.2% in assay [1] and 33.2% in assay [2].
